Whole data set: some 35,000 sequences, median “fluorescence intensity (a.u.)” near 10,000, cut for the highest 2% near 52,000. Many of the other results were omitted from the sample, so the highest values are more common in it than they were.
molecular target: T1, OsWOX13 (Oryza sativa, UniProt Q5QMM3 1-267); experiment: protein-binding microarray (RPBM); PBS, 2% BSA, 51.3 ng/ul salmon testes DNA, 50 uM zinc acetate, 200 nM TF, 25 C, 1 h; high values mean tight binding; details: protein: recombinant; tags: N-terminal polyhistidine and DsRed monomer fusion (pET32a); label: CyDye5-dUTP incorporated in the synthesized complementary strand; 3' TTTTT single-stranded linker to array surface; dsDNA, one strand shown
T1 sequence: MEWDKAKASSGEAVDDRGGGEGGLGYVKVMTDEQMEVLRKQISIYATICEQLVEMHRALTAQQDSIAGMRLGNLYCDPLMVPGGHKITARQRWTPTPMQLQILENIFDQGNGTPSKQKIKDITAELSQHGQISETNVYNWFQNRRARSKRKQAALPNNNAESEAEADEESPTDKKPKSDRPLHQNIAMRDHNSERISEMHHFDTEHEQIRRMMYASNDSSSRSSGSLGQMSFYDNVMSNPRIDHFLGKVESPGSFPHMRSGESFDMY
In short: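 Per-feature fluorescence intensity (arbitrary units), read on an Axon 4000B scanner, is the binding signal. Transcription factors carrying an N-terminal polyhistidine tag and DsRed fusion were expressed in E. coli BL21-CodonPlus and purified on Ni–NTA. A custom Agilent array, made double-stranded by primer extension with Cy5-dUTP and blocked with 2% BSA, was incubated with 200 nM protein in PBS, 2% BSA, salmon testes DNA and 50 µM zinc acetate at 25 °C for 1 h and then washed.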

Row | Sequence | binding signal
1 | TTTTATATTTTAATTAATTACATAATGTAAATATTTCTCACGGAGTCACCTAGTGCAG | 17100 fluorescence intensity (a.u.)
2 | TTTAATTAATCACGCGCTAATAGACTGCTCCGTTTTCCGTCGGAGTCACCTAGTGCAG | 55800 fluorescence intensity (a.u.)
3 | TTGCAATTGCCAATTTCTTTATTATATTGTTGGTTTAACTCGGAGTCACCTAGTGCAG | 16700 fluorescence intensity (a.u.)
4 | TTTAATTGAACTTGAGTGGTCCAGGTATTAAATGTGGGTCCGGAGTCACCTAGTGCAG | 52200 fluorescence intensity (a.u.)
5 | TTGATTGATGGGAGTCTAACAAAGTGACAAAACTTAGCAACGGAGTCACCTAGTGCAG | 53900 fluorescence intensity (a.u.)
6 | CACTTAACTTAATTAGTTAATTATTGCTCTATTTTCTCTGCGGAGTCACCTAGTGCAG | 60500 fluorescence intensity (a.u.)
7 | ATTGATTGATAAACCCTACTGCTTCTCGCCGCCGCCGCCGCGGAGTCACCTAGTGCAG | 55100 fluorescence intensity (a.u.)
8 | AATAATGAATTTAAAATAAAATAAAACTGCATGCAAGCGACGGAGTCACCTAGTGCAG | 5650 fluorescence intensity (a.u.)
9 | AATTAAATAAATTATAATTTATTTTATTGAGATTTGATTTCGGAGTCACCTAGTGCAG | 41300 fluorescence intensity (a.u.)
10 | CATTGATTGACATTGTTGAGGCAGTACTGTTACAGTTGAGCGGAGTCACCTAGTGCAG | 59400 fluorescence intensity (a.u.)
11 | ACACTTGGAGATTGGTAATAGATTACAGAAAGTTGAATGCCGGAGTCACCTAGTGCAG | 14300 fluorescence intensity (a.u.)
12 | TTATTACAATTTAATTATATTTTAATTATTCTAAAAGCTTCGGAGTCACCTAGTGCAG | 20200 fluorescence intensity (a.u.)
13 | TATTTTGCTTAAATGGCTGATTAGTCAAAGCATTTGGCCACGGAGTCACCTAGTGCAG | 4720 fluorescence intensity (a.u.)
14 | CTTACCTGCTTTAATTTATGCATAATGTTGCTTCATAAACCGGAGTCACCTAGTGCAG | 6090 fluorescence intensity (a.u.)
15 | ATATATATTGATTATATGTTTATTTTGTATGAAGATGTTCCGGAGTCACCTAGTGCAG | 34900 fluorescence intensity (a.u.)
16 | ATTTGATTTTCTGTCTTTTCTTCAACTCGATTTTGTTAAACGGAGTCACCTAGTGCAG | 8770 fluorescence intensity (a.u.)
17 | CTTTGTAATTGGAGTCAATCAAATTGAATGATTTCCCTTTCGGAGTCACCTAGTGCAG | 58900 fluorescence intensity (a.u.)
18 | TTGATGATGTAACGTACGGTTGATTAATAATAAATTAGGTCGGAGTCACCTAGTGCAG | 18400 fluorescence intensity (a.u.)
19 | ATGATTTTCATCCGTTAGATTTGATGAATAAAGTATGAAGCGGAGTCACCTAGTGCAG | 11100 fluorescence intensity (a.u.)
20 | AGCTAGCTTTGACTAATCAATCAGCAGCTAATTTCAGTCTCGGAGTCACCTAGTGCAG | 13700 fluorescence intensity (a.u.)
21 | AGTTAATTAATTAATTAGCTACGTACTCTTGTGCCTCTGTCGGAGTCACCTAGTGCAG | 54900 fluorescence intensity (a.u.)

Row | Sequence | binding signal
22 | GCTCCAATTTAATTTCAAAATGAATTTATATATTCATTGTCGGAGTCACCTAGTGCAG | 14100 fluorescence intensity (a.u.)
23 | TCTCATCAATTGAATGGATATTATATTTTAATGTGTTCAGCGGAGTCACCTAGTGCAG | 8660 fluorescence intensity (a.u.)
24 | TTCGATTTAACTGTTCTATTACTGAGGTACTCTTCGATTTCGGAGTCACCTAGTGCAG | 6940 fluorescence intensity (a.u.)
25 | TGTGATTAATTGGTAATCTGCTTTTACAAGCTTCAATTGCCGGAGTCACCTAGTGCAG | 60400 fluorescence intensity (a.u.)
26 | CACACTATTAATCATTTTGATTTTGGTATACTGCACTTTTCGGAGTCACCTAGTGCAG | 6110 fluorescence intensity (a.u.)
27 | TTTTAATTACTGATCTTCTTACAATTGCTTTTATGCTGTCCGGAGTCACCTAGTGCAG | 19700 fluorescence intensity (a.u.)
28 | AGCTAAATCTGTGATTGCCGTTGCATCTAGCCACGTCGTCCGGAGTCACCTAGTGCAG | 14600 fluorescence intensity (a.u.)
29 | TAAATTGATCAAATTGCCATTTGGAGTGCAGTGACGGGCTCGGAGTCACCTAGTGCAG | 54900 fluorescence intensity (a.u.)
30 | CCTAATTAAGTGGATTTTAGTTTTATATATTATTTAACTTCGGAGTCACCTAGTGCAG | 25700 fluorescence intensity (a.u.)
31 | ACTGATTGACGTTTCTCATAACTAAAATATAGGTATTGTGCGGAGTCACCTAGTGCAG | 60900 fluorescence intensity (a.u.)
32 | CTTGATTAATCCGTACGTCTATCAACTCAGCCCGAAACGCCGGAGTCACCTAGTGCAG | 46200 fluorescence intensity (a.u.)
33 | AAAAGAAGTTAATTATAATTAATTGTGATAAGAGGATAGACGGAGTCACCTAGTGCAG | 29400 fluorescence intensity (a.u.)
34 | GGTTGATTGTGAAGTTAATTATTTAACATCTCAATTATAACGGAGTCACCTAGTGCAG | 32800 fluorescence intensity (a.u.)
35 | AAAATTTAAATTTTCAGGCTTAAATTTGAAATTGATTTTACGGAGTCACCTAGTGCAG | 7780 fluorescence intensity (a.u.)
36 | AGCCTAATTAATACATAATTAGCACATGTTTACTGTAGCACGGAGTCACCTAGTGCAG | 55100 fluorescence intensity (a.u.)
37 | CTAGACATATATATTTATCTAGATTCATTAACATCCATATCGGAGTCACCTAGTGCAG | 5320 fluorescence intensity (a.u.)
38 | GTAGTTCTTGATGTATTTCAATTAGAACCTTAATTTTCCACGGAGTCACCTAGTGCAG | 3390 fluorescence intensity (a.u.)
39 | AATCATTTAAAACATTGATTTTATTTGACGATAAAACTAGCGGAGTCACCTAGTGCAG | 4690 fluorescence intensity (a.u.)
40 | GTACATGAATTTTGATTAATTGCTAATTTTACATATGGATCGGAGTCACCTAGTGCAG | 26000 fluorescence intensity (a.u.)
41 | ATCTCCAAAATTTTAAATTTTAATTAAAACCTAACTTACACGGAGTCACCTAGTGCAG | 6930 fluorescence intensity (a.u.)
42 | AGTATAATTATGTTTAGAATGGATTAATTGTAATGTAAAGCGGAGTCACCTAGTGCAG | 38600 fluorescence intensity (a.u.)

From PMC7819943, “Rice protein-binding microarrays: a tool to detect cis-acting elements near promoter regions in rice”
